Columns and labels:
[1] = target: T1, Aspartate--tRNA(Asp/Asn) ligase (Mycobacterium tuberculosis (strain ATCC 25618 / H37Rv)) (UniProt P9WFW3); assay: Assay for Asp RNA synthetase-1 from Mycobacterium tuberculosis; format: functional; design: scale not given: direction of the effect not stated beside the values; settings: 30 µM; also: in the data most compounds retested in dose-response had high values
T1 sequence (whole entry): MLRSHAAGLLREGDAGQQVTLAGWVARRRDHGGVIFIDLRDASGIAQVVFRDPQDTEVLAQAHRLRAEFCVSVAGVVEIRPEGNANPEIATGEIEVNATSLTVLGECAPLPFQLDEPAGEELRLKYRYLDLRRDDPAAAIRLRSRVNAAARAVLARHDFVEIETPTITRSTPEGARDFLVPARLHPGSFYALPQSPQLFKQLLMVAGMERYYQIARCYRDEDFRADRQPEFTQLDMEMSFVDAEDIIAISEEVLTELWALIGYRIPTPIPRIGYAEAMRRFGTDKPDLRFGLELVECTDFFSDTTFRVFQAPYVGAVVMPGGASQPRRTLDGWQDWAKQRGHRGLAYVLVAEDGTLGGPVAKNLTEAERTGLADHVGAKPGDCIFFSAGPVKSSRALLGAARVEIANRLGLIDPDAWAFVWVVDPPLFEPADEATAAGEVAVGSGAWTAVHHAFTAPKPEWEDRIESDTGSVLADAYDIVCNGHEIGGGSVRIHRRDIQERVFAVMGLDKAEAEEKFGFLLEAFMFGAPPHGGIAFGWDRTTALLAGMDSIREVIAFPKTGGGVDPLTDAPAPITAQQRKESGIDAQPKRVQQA

[2] = target: Shiga toxin 2 (Escherichia coli O157:H7) (UniProt P09385+P09386); assay: E. coli 0.157:H7 Shiga Toxin SOP - stx2 screening assay; format: functional; design: scale not given: direction of the effect not stated beside the values; settings: 30 µM

SMILES | Percent Effect [1] [%] | Percent Effect [2] [%]
CO[C@H]1CN(Cc2cccc(C#N)c2)[C@@H]2COC[C@H]12 | 4.8 | -22.2
COc1ccc(-c2noc(CN3CCc4cncnc4C3)n2)cc1 | -0.389 | -15
CCc1sc(-c2nnc(CNCCn3cc(C)cn3)o2)cc1C | 2.52 | -107
c1ncn(CC2CN(Cc3csc(C4CCCC4)n3)CCO2)n1 (configuration not stated) | -2.81 | 13.4
NC(=O)N1CCC2(CC1)CN(c1ccsc1)C(=O)CO2 | 1.31 | -21.1
CN(C)C(=O)c1ccc(CNC(=O)NCCN(C)C2CCCC2)cc1 | 1.57 | 14.3
CN(CC1CCCCO1)C(=O)c1ccnc(OC2CCC2)c1 (configuration not stated) | -2.11 | -8.22
O=C(c1ccnnc1)N1CCN2C[C@H](Oc3cccc(F)c3)C[C@H]2C1 | -0.611 | -1.95
CN1CCOC(CNCc2cccc(OCc3ccccn3)c2)C1 (configuration not stated) | -8.22 | -16.3
COc1cc(C(=O)N2CCC(c3n[nH]c(C4CC4)n3)CC2)ccc1C | -0.859 | 3.06
Cc1cc(C)c(CNC(=O)N2CCN(c3cnccn3)CC2)c(=O)[nH]1 | -0.167 | 9.86
CO[C@@H]1CC[C@H]2[C@H]1OCCN2C(=O)COc1ccc(F)cc1 | -2.58 | -2.38
Cc1cc(C)nc(Nc2cc(C3CCCN(C)C3)nc(C)n2)n1 (configuration not stated) | 0.64 | -0.428
O=C(c1ccc(Cl)c(Cl)c1)N1CCCC(n2cncn2)C1 (configuration not stated) | -2.85 | 15.6
CN(C)S(=O)(=O)N1CCCC1CC(=O)c1cccs1 (configuration not stated) | 2.35 | -10.2
CC(C)NC(=O)[C@@H]1C[C@H](N)CN1C(=O)c1cc2ccccc2[nH]c1=O | -2.73 | -0.544
